Screening results from PubChem BioAssay.
Shown are actives, neighbours in structure and some others; about 0.46% of the full set was active somewhere.
Integrin act MD – activates integrin-mediated alleviation for muscular dystrophy. alpha7betagal myoblasts, beta-gal FDG fluorescence, 48 h. Potency, µM (series often up to 38.3 µM), inactives show top-dose activation, actives largely listed as activators. 350,000 compounds, 0.064% hits. AID 624291;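 also: 100% = response of the positive control SU9516; nearly all actives have a fitted effect of over 60% in size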
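alpha7betagal+/- myoblasts (passage 13, 250/well) treated 48 h at 37C with compounds at 1:260 dilution of DMSO stock. Lysed, then beta-galactosidase activity read as FDG fluorescence (ex 480/em 540) after 30 min, with pre-read for autofluorescence.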
Mito fusion act – blocks mitochondrial division or promotes mitochondrial fusion | S. cerevisiae fusion-defective mutant growth rescue, CellTiterGlo 48 h | Potency, µM (top dose mostly 46.1 µM), without a hit: at the top dose growth rescue (activation), usual class: activators | 320,000 compounds, 0.23% hits | AID 485298; also: % of control where 0% means no effect; nearly all actives have a fitted effect of over 45% in size
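Compounds are tested for their ability to restore growth of mitochondrial fusion-defective yeast strains at non-permissive 37C in YPEG medium over 48 hours. Viability is quantified by luciferase luminescence.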
GALK inh – inhibitors of human galactokinase | P51570 | Purified GALK, Kinase-Glo residual ATP luminescence | Potency, µM (top dose mostly 57.5 µM), for inactives: top-dose activity change, negative = inhibition, hits mostly inhibitors | 270,000 compounds, 0.007% hits; also: % is scaled to controls: 0 for no effect and ±100 for the full control effect
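ATP-depletion format; final 35 uM ATP, 100 uM D-galactose, 5 nM enzyme; pH 8.0 HEPES/Mg2+ buffer; 60 min RT; luminescence read 10 min after detection reagent.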
PTAP TSG101 blk – blocks PTAP/TSG101 interaction to inhibit HIV-1 budding; Potency, µM (titrated, usually from 115 µM), without a hit: top-dose activity change, negative = inhibition, most hits filed as inhibitors; 340,000 tested, under 10 active; AID 493005; Fluorescence polarization, FITC-PTAP peptide / Tsg101 binding; active = well fitted inhibition curve with a large enough effect in the main read-out, with a control signal flat, not every such curve was filed as active; inconclusive = small, poorly fitted or top-dose-only effect, or effect the other way, or a change in a side signal; inactive = no such curve, though single readings can be large or run the other way; also: % of control where 0% means no effect
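Fluorescence polarization binding of Tsg101 binding domain (10 uM final) to FITC-labeled PTAP peptide (50 nM final) in HEPES pH 7.5 buffer with NaCl, Tween 20, EDTA, TCEP. Compounds added before peptide; binding 20 min at RT.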
ASM inhibitor – inhibitors of human secretory acid sphingomyelinase; placental ASM, HMU-PC fluorogenic substrate, 60 min; Potency, µM (series often up to 57.5 µM), without a hit: top-dose activity change, negative = inhibition, usual class: inhibitors; 340,000 compounds, 0.006% hits; AID 504937
Target sequence (P17405 47-631 limits assumed): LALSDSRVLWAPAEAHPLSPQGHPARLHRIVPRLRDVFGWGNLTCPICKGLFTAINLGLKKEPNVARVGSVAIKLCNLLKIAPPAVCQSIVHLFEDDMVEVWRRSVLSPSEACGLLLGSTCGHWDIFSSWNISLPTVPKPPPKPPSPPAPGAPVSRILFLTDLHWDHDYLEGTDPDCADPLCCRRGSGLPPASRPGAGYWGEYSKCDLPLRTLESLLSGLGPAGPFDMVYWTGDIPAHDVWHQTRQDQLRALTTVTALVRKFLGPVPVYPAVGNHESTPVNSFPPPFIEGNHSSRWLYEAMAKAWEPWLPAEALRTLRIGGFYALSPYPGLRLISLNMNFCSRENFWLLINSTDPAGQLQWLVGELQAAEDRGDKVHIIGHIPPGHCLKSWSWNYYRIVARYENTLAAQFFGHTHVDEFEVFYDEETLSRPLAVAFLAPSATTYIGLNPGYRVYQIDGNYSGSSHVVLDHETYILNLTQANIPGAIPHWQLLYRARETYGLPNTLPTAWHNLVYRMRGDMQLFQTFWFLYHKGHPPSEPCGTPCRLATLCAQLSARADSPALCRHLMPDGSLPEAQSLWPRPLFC
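Fluorogenic HMU-PC substrate (9 uM final) is turned over by placental ASM in 60 min at 37 C after a 10 min compound preincubation. Reaction ended by alkaline stop (pH 10), with fluorescence read at 386/447 nm.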
AT treatment – candidate therapy for ataxia-telangiectasia | F2112 A-T fibroblasts, KAP-1 phosphorylation AlphaLISA; neocarzinostatin DNA damage 30 min before lysis | AID 485349 | Potency, µM (highest dose often 57.5 µM), without a hit: at the highest dose activation, most hits filed as activators | 320,000 compounds, 0.19% hits; also: % of control where 0% means no effect; nearly all actives have a fitted effect of over 45% in size
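hTERT-immortalized A-T patient fibroblasts (F2112), 500 cells/well in OPTI-MEM, 1% FBS, got compounds for 60 min, then NCS for 30 min at 37C. Lysates were then assayed for phospho-KAP-1 by AlphaLISA (anti-pKAP1 donor, anti-KAP1 acceptor beads), 6 hr at 25C.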
The depositor's hits bear a star; i = inactive; ? = inconclusive; nt = not tested or not shown; ! = not active in a repeat. Unless noted, calls follow the shape of the dose curve; as a rule, active = well fitted curve in the direction sought with a large enough effect; inconclusive = small, poorly fitted or top-dose-only effect, or another doubt; inactive = no such curve, though single readings can be large; an effect the other way counts as inactive or inconclusive. Potency is read from the fitted curve at half-maximal effect.

SMILES	Integrin act MD	Mito fusion act	GALK inh	PTAP TSG101 blk	ASM inhibitor	AT treatment
CC(C)[C@H](NC(=O)N1c2ccccc2NC(=O)[C@@H]1C(C)C)C(=O)N1CCC[C@H]1C(=O)O	8%	-2%	nt	-4%	0%	15%
C[C@]12C=CC(=O)C=C1CC[C@@H]1C2=CC[C@]2(C)[C@@H](C(=O)CN3CCN(c4cc(N5CCCC5)nc(N5CCCC5)n4)CC3)CC[C@@H]12	nt	15µM*	nt	-4%	14%	nt
O=C(COC(=O)c1ccccc1C(=O)c1ccccc1)Nc1ccc(SC(F)F)cc1	-17%	16µM*	0%	-1%	-7%	14%
Cc1cc(-c2ccccc2)n2nc(N)nc2n1	13µM*	-8%	-2%	1%	7%	-10%
Cc1nc2sccn2c(=O)c1CCN1CCC(=C(c2ccccc2)c2ccc(F)cc2)CC1	nt	18µM*!	nt	nt	nt	1%
O=C1C(Cl)=C(Nc2ccccc2)C(=O)c2ccccc21	-61%	-1%	1%	-1%	4%	5µM*
CCc1ccc(C(C(=O)NC(C)(C)CC)N(Cc2ccco2)C(=O)Cn2nnc3ccccc32)cc1 (stereo not drawn)	-22%	3%	0%	1%	-5%	nt
COC(=O)C1=CN(C(C)C)C=C(C(=O)OC)C1c1cc(Br)c(OC)c(OC)c1	-16%	24%	1%	-3%	i	20µM*
COc1cccc(OC)c1OC(=O)C1CC(=O)N(c2ccc3c(c2)OCCO3)C1 (stereo not drawn)	21%	nt	nt	-5%	5%	3%
COCCCn1c(=O)c2sccc2n(Cc2cccc(F)c2)c1=O	27%	8%	-8%	-5%	2%	3%
CCOC(=O)C1CCN(CC(C)(C)NS(=O)(=O)c2ccc(Cl)cc2)CC1	-5%	5%	-3%	0%	1%	-4%
O=S(=O)(NC(=NC1CCCCC1)c1ccccc1F)c1ccccc1	10µM*	0.63µM*	-2%	-1%	-2%	5%
COc1cc2c(c(O)c1OC)-c1c(cc(OC)c(OC)c1OC)C[C@@H](C)[C@@H](C)C2	8%	?	-2%	0%	5%	20µM*
O=C1C([N+](=O)[O-])=C(O)c2cccc3cccc1c23	nt	-20%	-3%	nt	nt	28µM*
Cc1nc2cc(-c3ccc(Cl)cc3)nn2c(C)c1CCC(=O)NC(C)c1ccc2c(c1)OCCO2 (stereo not drawn)	-26%	18µM*	nt	-2%	-20%	4%
COc1nc2ccccc2nc1CCC(=O)O	-29%	4%	-2%	2%	1%	12%
O=C1CCCN1c1ccc(S(=O)(=O)NCc2ccc(F)cc2)cc1	3%	-7%	-1%	-1%	0%	-2%
O=C(NCc1nc2ccccc2[nH]1)C1=C[C@H](c2ccccc2)C[C@H](OCCCCO)O1	8%	1%	-4%	-5%	-1%	40µM*
O=C(Cc1ccc(Cl)cc1)N1CCN(c2ccc(F)cc2)CC1	-7%	?	2%	-2%	3%	32%
COC(=O)c1cc2c(C)nn(C)c2s1	-22%	5.6µM*	-1%	-3%	1%	-1%
Cn1c(=O)c(Oc2ccc(Cl)cc2)c(O)c2ccccc21	3%	10µM*	nt	-8%	-5%	-3%
CC(=O)Nc1ccc(SCC(=O)c2cc(C)n(-c3ccccc3)c2C)cc1	31%	?	0%	-8%	nt	3%
O=[N+]([O-])c1ccc(-c2nc(NCc3ccccc3)c3ccccc3n2)cc1	18%	0%	-5%	-5%	0%	5%
CC(C)(C)NS(=O)(=O)c1ccc(C(=O)Nc2ccc3c(c2)OCO3)cc1	-1%	35µM*	-2%	0%	0%	4%
O=C(Nc1ccc(CN2CCOCC2)cc1)c1ccc(Br)o1	9%	6%	0%	-5%	-6%	40%
SMILES	Integrin act MD	Mito fusion act	GALK inh	PTAP TSG101 blk	ASM inhibitor	AT treatment
COC(=O)c1c(/N=C/N(C)C)sc2c1CCN(c1ncc(C(F)(F)F)cc1Cl)C2	-9%	10µM*	0%	-1%	28%	nt
CN1CCN(CC#CCC(O)(c2ccccc2)c2ccccc2)CC1	-6%	-3%	-4%	1%	3%	40µM*
COCCNC(=O)c1c[nH]c2ccc(S(=O)(=O)N(C)c3ccc(C)c(C)c3)cc2c1=O	10%	4%	-2%	-8%	-10%	7.1µM*
O=C(CSc1ccc(-c2ccncc2)nn1)N1CCN(c2ccccc2)CC1	-14%	-1%	-2%	-1%	0%	0%
COc1ccc2c(c1)cc(C(=O)N[C@H](C(=O)N1CCC(C(=O)O)CC1)C(C)C)n2C	-10%	-3%	nt	0%	4%	7.1µM*
COc1ccc2oc(=O)c(-c3csc(Nc4cccc(O)c4)n3)cc2c1	-6%	16µM*	-4%	0%	10%	7%
CCCC[n+]1c2ccccc2cc2ccccc21	-54%	-22%	0%	-7%	i	?
Cc1scc(C(=O)N/N=C/c2ccc(Cl)s2)c1C	9%	13µM*	nt	-1%	1%	-2%
COc1cc(C#Cc2c(-c3cncn3C)n(C)c3ccc(-c4ccc(OC)nc4)cc23)cc(OC)c1	9%	-27%	nt	-2%	-13%	32µM*
O=C(O)c1ccc2c(c1)C(=O)N([C@H](Cc1ccc(-c3ccccc3)cc1)C(=O)O)C2=O	nt	1%	nt	nt	nt	-9%
NC1(C(=O)O)CCc2cc(C(=O)O)ccc21 (stereo not drawn)	nt	-9%	nt	nt	nt	nt
CCC(C)(C)NC(=O)C(c1ccccc1F)N(Cc1ccco1)C(=O)Cn1nnc2ccccc21 (stereo not drawn)	-10%	10µM*	1%	-3%	0%	6%
C#CCOCCOCCOCCNc1nc(N2CCN(C(=O)[C@H](CCC(=O)O)n3cc(C(N)CO)nn3)CC2)nc(N2CCN(C(=O)[C@H](CCC(=O)O)n3cc(C(N)CO)nn3)CC2)n1 (stereo partly drawn)	nt	-9%	-1%	nt	nt	0%
C=C(C)C(=O)Nc1cccc(C2=NOC3(C2)C[C@@H](C(N)=O)N(C(=O)c2ccc(Cl)cc2)C3)c1 (stereo partly drawn)	23%	1%	-2%	-7%	0%	-29%
